Here are results for 40 compounds from PubChem BioAssay (Tox21).

Records with an inconclusive call do not appear. A number with no mark means an inactive call. Calls of active or inactive are those of the source. Calls come from the whole dose curve.
% is set by controls: 0 for no effect and ±100 for the full control effect; potency is the fitted concentration of half-maximal effect.

Sequence of Retinoic acid receptor RXR-alpha (Homo sapiens) (P19793 whole entry, looked up): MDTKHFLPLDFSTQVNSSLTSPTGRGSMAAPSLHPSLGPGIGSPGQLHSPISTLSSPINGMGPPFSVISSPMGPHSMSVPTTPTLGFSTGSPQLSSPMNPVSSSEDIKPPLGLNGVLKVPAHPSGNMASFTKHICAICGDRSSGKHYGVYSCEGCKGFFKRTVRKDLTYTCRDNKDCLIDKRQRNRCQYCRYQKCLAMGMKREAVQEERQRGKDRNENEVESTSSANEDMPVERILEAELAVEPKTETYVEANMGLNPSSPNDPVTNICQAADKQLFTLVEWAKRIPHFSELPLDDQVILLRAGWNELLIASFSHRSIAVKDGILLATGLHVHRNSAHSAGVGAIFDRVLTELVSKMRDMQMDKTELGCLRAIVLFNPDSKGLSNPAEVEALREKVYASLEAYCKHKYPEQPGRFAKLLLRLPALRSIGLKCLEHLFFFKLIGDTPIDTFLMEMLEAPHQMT

The experiment addresses Retinoic acid receptor RXR-alpha (Homo sapiens) (UniProt P19793). Put plainly: qHTS assay to identify small molecule agonists of the RXR signaling pathway (AID 1159527). Note: nearly all actives have a fitted effect of over 35% in size. The note with it: HEK293T RXRa-UAS-bla, beta-lactamase ratio, 16 h; series mostly up to 76.8 µM; activation: at the top concentration. An excerpt: U.S. Tox21 Program National Center for Advancing Translational Sciences [NCATS] NIH Chemical Genomics Center [NCGC] U.S. Environmental Protection Agency [EPA] National Institutes of Environmental Health Sciences [NIEHS] National Toxicology Program [NTP] U.S. Food and Drug Administration [FDA] Tox21 Assay Overview: The Retinoid X receptor (RXR), a nuclear hormone receptor expressed in liver, spleen, placenta, epidermis, central nervous system. These receptors are able to form homo and heterodimers with other nuclear receptors and due to this heterodimerizing ability, RXR functions as master regulators producing diverse physiological effects. Three subtypes of RXR exist; alpha, beta and gamma. Retinoid X receptor alpha (RXR-alpha) has potential roles in metabolic signaling pathways, skin alopecia, dermal cysts, cardiac development, insulin sensitization etc. Therefore screening environmental chemicals on RXR-alpha signaling can be used for the studies focused on such therapeutic applications. For quantification of RXR-alpha ligands signaling, GeneBLAzer RXR alpha-UAS-bla HEK 293T (Life Technologies, Carlsbad, CA) cells containing a beta-lactamase reporter-gene under control of Retinoid X receptor-alpha response element were used to screen Tox21 10K library.
Tox21 Assay Protocol Summary: RXR-alpha HEK 293T cells were dispensed at 2,000 cells/6 uL of assay medium containing 2% charcoal-stripped FBS using a Multidrop Combi (ThermoFisher Scientific, Waltham, MA) dispenser. The assay was performed in black wall/clear-bottom 1536-well plates (Greiner Bio-One North America Inc. Monroe, NC). 9-cis retinoic acid was used as a positive control in the agonist mode screen. After the assay plates were incubated at 37 C and 5% CO2 for 5 hr, 23 nL of compounds dissolved in DMSO, positive controls or DMSO only were transferred to the assay plate by a Pintool station (Kalypsys, San Diego, CA). The assay plates were incubated at 37 C and 5% CO2 for 16 hr. One uL of LiveBLAzer B/G FRET substrate (Life Technologies) was added using a Flying Reagent Dispenser (Aurora Discovery, San Diego, CA) and the plates were incubated at room temperature for 2 hr. Fluorescence intensity (405 nm excitation, 460/530 nm emission) was measured using an Envision plate reader (PerkinElmer, Shelton, CT).
Background: In qHTS, concentration-response curves come from the screen itself.
For the compound `O=NN1CCN(N=O)CC1`, the “activation” value was 6.26%. Take `c1coc(-c2nc3ccccc3[nH]2)c1`: the “activation” value was 1.39%. In the case of `CNC(=O)Oc1ccccc1C1OCCO1`, the “activation” value is 13.2%. On the same count and under the same terms, to `CCN(Cc1ccc(Cl)nc1)/C(=C/[N+](=O)[O-])NC` belongs -1.81% [at 35.3 µM]; to `O=C(O)c1cccc(Cl)c1`, 13.8%. On the same count and under the same terms, for `ClCCOCOCCCl` the value was 8.96%; for `O=C1OC(=O)C2C1C1(Cl)C(Cl)=C(Cl)C2(Cl)C1(Cl)Cl` (stereo not given), 2.81%; for `CCOC(=O)/C=C(C)/C=C/C[C@@H](C)CCCC(C)C`, -13.9%. For `CC(C)[N+](=O)[O-]`, the “activation” value is 10.1%. Same read-out and setting: to `Cc1cc(C)nc(Nc2ccccc2)n1` belongs -6.75%. Consider `CNCC(=O)c1ccc(O)c(O)c1`, for which the “activation” value is 12.4% [at 35.3 µM].

With `Cc1cc(C)c(C(=O)P(=O)(C(=O)c2c(C)cc(C)cc2C)c2ccccc2)c(C)c1`, the “activation” value is -5.89%.

Consider `CCN(CC)c1nc(C)cc(OP(=S)(OC)OC)n1`, for which the “activation” value was 16.7%. For the compound `CCC1(c2ccccc2)C(=O)N=C(O)NC1=O` (stereo not given), the Potency is 12 µM (active). Regarding `COC(=O)c1ccccc1S(=O)(=O)NC(=O)Nc1nc(C)cc(C)n1`, the “activation” value was 10.3%. Regarding `O=C(O)C(Br)CBr` (stereo not given), the Potency is 9.94 µM (active).

Consider `CCC(=O)C(CCN(C)C)(c1ccccc1)c1ccccc1`, for which the “activation” value is -15.8% [at 35.3 µM]. Same read-out and setting: for `Cc1ncc(CNC(=O)N(CCCl)N=O)c(N)n1` the value was 4.28% [at 35.3 µM].

For `CC(CC(C#N)(c1ccccc1)c1ccccc1)N(C)C` (stereo not given), the “activation” value is -17.9%. On the same count and under the same terms, for `O=[N+]([O-])c1cc(Cl)c(Cl)c(Cl)c1` the value was -3.66%.

Regarding `C1CCC(C2CCCCC2)CC1`, the Potency was 38.9 µM (active). `CC1(C(=O)Nc2ccc(O)c(Cl)c2Cl)CCCCC1`: the “activation” value is 3.76%. For the compound `CC(CCc1ccccc1)NC(C)C(O)c1ccc(O)cc1` (stereo not given), the “activation” value is 0.183% [at 35.3 µM]. Still for that read-out and setting: to `CCS(=O)(=O)C(C)(C)S(=O)(=O)CC` belongs 6.93% [at 35.3 µM]; to `COc1ncc(F)c2nc(S(=O)(=O)Nc3c(F)cccc3F)nn12`, 3.84% [at 35.3 µM].

On to `CCCCCCBr`, for which the “activation” value is 0.211%. The same measure, in the same setting: for `C[N+](C)=CCl` the value was 11.2%; for `CCCCc1ccc(O)cc1`, -3.72%. The same measure, in the same setting: for `C[C@@H]1CN(C2CCC(C#N)(c3ccc(F)cc3)CC2)CC[C@]1(C(=O)O)c1ccccc1` (stereo not given in full) the value was 1.23% [at 35.3 µM]; for `O=C1OC(CCN2CCCCC2)OC1(c1ccccc1)c1ccccc1` (stereo not given), -0.658% [at 35.3 µM]. In the case of `NC1=NC(=O)C(c2ccccc2)O1` (stereo not given), the “activation” value was 5.06% [at 35.3 µM]. Same read-out and setting: for `Cc1nnc2n1-c1sc(CCC(=O)N3CCOCC3)cc1C(c1ccccc1Cl)=NC2` the value was 5.61% [at 35.3 µM].

Take `CCC(Cl)[N+](=O)[O-]` (stereo not given): the “activation” value is 4.42%. The same measure, in the same setting: for `CC(N)=S` the value was -0.919%. On the same count and under the same terms, for `OC(c1ccc(F)cc1)(c1cncnc1)c1ccccc1Cl` (stereo not given) the value was 2.81%. Consider `COP(=S)(OC)Oc1ccc(S(N)(=O)=O)cc1`, for which the “activation” value was 5.47% [at 35.3 µM]. Same read-out and setting: for `ClC(Cl)Br` the value was -0.343%; for `C#C[C@]1(O)C=C[C@H]2[C@@H]3CCC4=CC(=O)CC[C@@H]4[C@H]3CC[C@@]21CC`, -14.1% [at 35.3 µM]; for `O=NN1CCCCC1`, 13.3%. Still for that read-out and setting: to `O=C1OC(c2ccc(O)c(S(=O)(=O)O)c2)(c2ccc(O)c(S(=O)(=O)O)c2)c2c(Br)c(Br)c(Br)c(Br)c21` belongs 4.86% [at 35.3 µM].
